This is an account of results in PubChem BioAssay (NCI).

Among the test systems are SR leukemia; RPMI-8226 leukemia; OVCAR-8 ovarian; OVCAR-5 ovarian; OVCAR-4 ovarian; SK-OV-3 ovarian; IGROV1 ovarian; OVCAR-3 ovarian; HS 578T breast; NCI/ADR-RES ovarian; T-47D breast; BT-549 breast; MDA-MB-435 melanoma; SW-620 colon; MCF7 breast; HCT-116 colon; HCC-2998 colon; KM12 colon; MDA-MB-468 breast.
Common to all, as to test: NCI-60 one-dose screen, 48 h (100 = growth as untreated, 0 = no growth, -100 = all killed)
Details in all cases: 10 µM unless noted

Molecules are shown by their SMILES. Values joined by “and” are separate entries in the source; they are usually repeats but may differ in a detail not shown here. Equal values may be shown once. Compounds without any hit were thinned out: in the full panel of roughly 83,000, 20% have a hit.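 Activity criterion: percent growth below 10, measured after cells in 96-well plates were exposed to a single compound concentration for 48 hours.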 Unmarked numbers belong to inactive results. Active and inactive are the calls of the source.

On to `COc1c(F)ccc(C(=O)Nc2ccc3nc(NC(=O)C4CCCN(S(=O)(=O)C5CC5)C4)sc3c2)c1F` (configuration not stated), for which the growth in the test with SR leukemia is 10.3%; in the test on RPMI-8226 leukemia, 19%; in the test with OVCAR-8 ovarian, 36.4%; in the test with OVCAR-5 ovarian it was 77.4%; in the test on OVCAR-4 ovarian it was 38.5%; in the test on SK-OV-3 ovarian, 43.7%. Besides, the growth is 69.3% with IGROV1 ovarian; 66.5% in the test with OVCAR-3 ovarian; 17.6% in the test on HS 578T breast; 33.2% in the test on NCI/ADR-RES ovarian; -5.4% (active) with T-47D breast; -8.29% (active) in the test on BT-549 breast. For the same compound, the growth with MDA-MB-435 melanoma was 39.5%; in the test on SW-620 colon, 78.7%; with MCF7 breast, 15.2%; with HCT-116 colon, 32.2%; in the test on HCC-2998 colon it was 59.8%; in the test on KM12 colon, 44%. Further, the growth in the test with MDA-MB-468 breast was 3.58% (active).

As for `CC(C)c1sc(NC(=O)c2cc(NC(=O)c3cc(NC(=O)c4nccn4C)cn3C)cn2C)nc1C(=O)NCCCN(C)C`, the growth in the test on SR leukemia is 17.5%; in the test on RPMI-8226 leukemia it was 104%; in the test with OVCAR-8 ovarian, 81.2%; in the test with OVCAR-5 ovarian, 105%; with OVCAR-4 ovarian, 75.3%; in the test with SK-OV-3 ovarian it was 60%. In addition, the growth was 82.5% in the test with IGROV1 ovarian; 70.9% in the test with OVCAR-3 ovarian; 90.3% in the test with HS 578T breast; 111% with NCI/ADR-RES ovarian; 75.8% in the test with T-47D breast; 57.7% with BT-549 breast. Moreover, the growth in the test on MDA-MB-435 melanoma is 70.9%; in the test with SW-620 colon it was 66.6%; in the test with MCF7 breast, 69.7%; in the test with HCT-116 colon, 44.2%; in the test on HCC-2998 colon, 84.3%; with KM12 colon, 111%. For the same compound, the growth in the test on MDA-MB-468 breast was 65.3%.

For `O=c1oc2ccccc2cc1-c1csc(N=Nc2c(O)[nH]c3ccc(Cl)cc23)n1`, the growth is 96.3% in the test with SR leukemia; 117% in the test with RPMI-8226 leukemia; 110% in the test on OVCAR-8 ovarian; 116% in the test with OVCAR-5 ovarian; 99.5% in the test with OVCAR-4 ovarian; 94.1% in the test with SK-OV-3 ovarian. Moreover, the growth was 120% in the test on IGROV1 ovarian; 102% in the test on OVCAR-3 ovarian; 99.2% in the test on HS 578T breast; 103% with NCI/ADR-RES ovarian; 93.6% in the test on T-47D breast; 104% with BT-549 breast. Moreover, the growth in the test on MDA-MB-435 melanoma is 106%; with SW-620 colon it was 109%; with MCF7 breast, 81.4%; in the test with HCT-116 colon it was 106%; in the test with HCC-2998 colon it was 103%; in the test on KM12 colon it was 103%. Moreover, the growth with MDA-MB-468 breast was 106% and 94.5%.

On to `COc1ccc(-c2nc(SCC(C)C)nc(NCCc3c[nH]c4ccccc34)c2C#N)cc1`, for which the growth with SR leukemia is 19.7%; in the test on RPMI-8226 leukemia, 42.8%; in the test with OVCAR-8 ovarian, 80.4%; in the test with OVCAR-5 ovarian, 81.5%; with OVCAR-4 ovarian it was 73.8%; in the test with SK-OV-3 ovarian it was 71.7%. The growth was 101% in the test on IGROV1 ovarian; 85.4% in the test with OVCAR-3 ovarian; 43.2% in the test on HS 578T breast; 61.3% in the test with NCI/ADR-RES ovarian; 22.6% in the test on T-47D breast; 80.8% with BT-549 breast. In addition, the growth in the test on MDA-MB-435 melanoma is 80.7%; in the test on SW-620 colon, 72.7%; with MCF7 breast, 22.8%; in the test on HCT-116 colon, 25.1%; in the test with HCC-2998 colon, 62.6%; with KM12 colon it was 52.8%. In addition, the growth with MDA-MB-468 breast is 58.4%.

Regarding `CCN1C(=O)N(CC)C2NNC(Sc3c(C(=O)O)c4ccccc4n(C4CCCC4)c3=O)=NC21` (configuration not stated), the growth with SR leukemia is 22.4%; in the test with RPMI-8226 leukemia, 24.8%; in the test with OVCAR-8 ovarian it was 4.93% (active); in the test on OVCAR-5 ovarian it was 38.4%; in the test with OVCAR-4 ovarian, 61.8%; in the test on SK-OV-3 ovarian, 32.8%. The growth with IGROV1 ovarian was 29.6%; with OVCAR-3 ovarian, -32.5% (active); in the test on HS 578T breast, 7.18% (active); in the test with NCI/ADR-RES ovarian, 25.1%; with T-47D breast, 61.4%; with BT-549 breast it was 6.1% (active). Moreover, the growth in the test with MDA-MB-435 melanoma was -29.3% (active); in the test with SW-620 colon, 30.6%; with MCF7 breast, 16.6%; in the test on HCT-116 colon, 4.07% (active); in the test with HCC-2998 colon it was 26.4%; with KM12 colon it was 3.71% (active). For the same compound, the growth in the test with MDA-MB-468 breast was 58.1%.

On to `O=C1c2c(c3c4cc(F)ccc4oc3c3[nH]c4ccc(Br)cc4c23)C(=O)N1O`, for which the growth with SR leukemia was 4.45% (active); in the test on RPMI-8226 leukemia it was 34.2%; in the test with OVCAR-8 ovarian, 19.8%; in the test on OVCAR-5 ovarian it was 108%; in the test with OVCAR-4 ovarian, 76.6%; in the test on SK-OV-3 ovarian, 4.35% (active). Besides, the growth is 46.3% in the test with IGROV1 ovarian; 67.2% with OVCAR-3 ovarian; -4.24% (active) in the test on HS 578T breast; 30.7% with NCI/ADR-RES ovarian; 23.9% with T-47D breast; 1.19% (active) in the test on BT-549 breast. In addition, the growth with MDA-MB-435 melanoma is 37.1%; in the test with SW-620 colon, 34.9%; in the test with MCF7 breast it was 15.6%; in the test with HCT-116 colon it was 34.5%; with HCC-2998 colon, 63.5%; in the test on KM12 colon, 34.5%. The growth in the test on MDA-MB-468 breast is 46.4%.

Take `CN(C)c1ccnc(CNCCSC2(c3ccccc3)c3ccccc3C=Cc3ccccc32)c1`: the growth is -52.6% (active) with SR leukemia; -48% (active) in the test on RPMI-8226 leukemia; -45.1% (active) with OVCAR-8 ovarian; 1.39% (active) in the test on OVCAR-5 ovarian; 16.8% in the test with OVCAR-4 ovarian; 6.47% (active) with SK-OV-3 ovarian. The growth was 11.1% with IGROV1 ovarian; -58.6% (active) in the test on OVCAR-3 ovarian; -34% (active) with HS 578T breast; -61.6% (active) with NCI/ADR-RES ovarian; -32% (active) in the test with T-47D breast; -47.1% (active) in the test with BT-549 breast. In addition, the growth was -86.3% (active) with MDA-MB-435 melanoma; -76.1% (active) in the test with SW-620 colon; -75.8% (active) in the test on MCF7 breast; -38.8% (active) in the test on HCT-116 colon; -77.3% (active) with HCC-2998 colon; -61% (active) in the test with KM12 colon. The growth with MDA-MB-468 breast was -55.3% (active).

In the case of `COc1ccc(NC(=O)[C@@H](N)Cc2ccccc2)cc1C(=O)Nc1cccc(C2CC(=O)c3c(cc(OC)c(OC)c3OC)O2)c1` (some centres not stated), the growth with SR leukemia was 14.7%; in the test with RPMI-8226 leukemia, 20.2%; with OVCAR-8 ovarian, 29.1%; with OVCAR-5 ovarian, 101%; in the test on OVCAR-4 ovarian, 54.7%; in the test with SK-OV-3 ovarian, 152%. Further, the growth in the test with IGROV1 ovarian is 74.5%; in the test with OVCAR-3 ovarian it was 64%; with HS 578T breast it was 77.6%; in the test on NCI/ADR-RES ovarian it was 39.3%; with T-47D breast it was 25.3%; in the test on BT-549 breast, 19.8%. In addition, the growth with MDA-MB-435 melanoma is 56.8%; with SW-620 colon, 50.9%; in the test with MCF7 breast it was 28.1%; in the test on HCT-116 colon, 45.2%; in the test on HCC-2998 colon, 114%; in the test with KM12 colon, 35.1%. Besides, the growth in the test with MDA-MB-468 breast was 44.3%.
